{
  "source": "ChEMBL document CHEMBL3433997",
  "about": "“St. Jude Leishmania screening dataset” (2016)",
  "format_in_all_cases": "functional",
  "key": {"[1]": {"biological_target": "Solute carrier family 2, facilitated glucose transporter member 1 (Homo sapiens) (UniProt P11166)", "sequence (P11166 whole entry)": "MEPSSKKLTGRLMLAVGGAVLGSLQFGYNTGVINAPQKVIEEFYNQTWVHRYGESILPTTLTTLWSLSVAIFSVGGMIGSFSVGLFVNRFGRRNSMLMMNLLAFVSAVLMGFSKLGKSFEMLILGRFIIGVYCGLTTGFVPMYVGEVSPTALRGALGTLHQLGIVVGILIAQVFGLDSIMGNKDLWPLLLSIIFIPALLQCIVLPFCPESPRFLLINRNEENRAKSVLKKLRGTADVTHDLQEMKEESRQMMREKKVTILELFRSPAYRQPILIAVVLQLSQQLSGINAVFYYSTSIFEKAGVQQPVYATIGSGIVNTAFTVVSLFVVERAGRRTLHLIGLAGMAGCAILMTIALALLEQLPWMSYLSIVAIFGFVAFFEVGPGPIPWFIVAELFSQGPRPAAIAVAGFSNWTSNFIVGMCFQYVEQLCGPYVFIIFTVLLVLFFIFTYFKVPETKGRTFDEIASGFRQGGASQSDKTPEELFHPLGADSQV", "assay": "ST_JUDE_LEISH: Cytotoxicity at 2uM final concentration against transgenic Leishmania Mexicana promastigotes LmGLUT1 that are glucose transport deficient and complemented with the human glucose transporter GLUT1. Activity is measured by DNA content using SYBR green in vitro"}, "[2]": {"biological_target": "Hexose transporter 1 (Plasmodium falciparum) (UniProt O97467)", "assay": "ST_JUDE_LEISH: Cytotoxicity at 2uM final concentration against transgenic Leishmania Mexicana promastigotes LmPfHT that are glucose transport deficient and complemented with the Plasmodium falciparum hexose transporter. Activity is measured by DNA content using SYBR green in vitro"}, "[3]": {"biological_target": "Glucose transporter (Leishmania mexicana) (UniProt O61059)", "assay": "ST_JUDE_LEISH: Cytotoxicity at 2uM final concentration against transgenic Leishmania Mexicana promastigotes LmGT2 that are glucose transport deficient and complemented with the L. Mexicana glucose transporter 2. Activity is measured by DNA content using SYBR green in vitro"}},
  "data": [
    {"smiles": "Cc1cccc2nc(-c3ccc(-c4cccc(CN5CCCCC5)c4)s3)[nH]c12", "values": [
      {"measurement": "inhibition", "setting": "[1]", "value": 5.63, "unit": "%"},
      {"measurement": "inhibition", "setting": "[2]", "value": 5.12, "unit": "%"},
      {"measurement": "inhibition", "setting": "[3]", "value": 1.81, "unit": "%"}
    ]},
    {"smiles": "CCCNCc1ccc(-c2ccc(CN(Cc3cccs3)C(=O)C3CCN(C)CC3)cc2)nc1", "values": [
      {"measurement": "inhibition", "setting": "[1]", "value": 2.14, "unit": "%"},
      {"measurement": "inhibition", "setting": "[2]", "value": 0.83, "unit": "%"},
      {"measurement": "inhibition", "setting": "[3]", "value": -0.89, "unit": "%"}
    ]},
    {"smiles": "CCn1ncc(Cl)c1CN(C)S(=O)(=O)c1ccc(Br)cc1", "values": [
      {"measurement": "inhibition", "setting": "[1]", "value": -0.68, "unit": "%"},
      {"measurement": "inhibition", "setting": "[2]", "value": -0.62, "unit": "%"},
      {"measurement": "inhibition", "setting": "[3]", "value": -2.26, "unit": "%"}
    ]},
    {"smiles": "COc1ccc2nccc(N/N=C/c3cccc([N+](=O)[O-])c3)c2c1", "values": [
      {"measurement": "inhibition", "setting": "[1]", "value": 3.18, "unit": "%"},
      {"measurement": "inhibition", "setting": "[2]", "value": 2.68, "unit": "%"},
      {"measurement": "inhibition", "setting": "[3]", "value": 4.33, "unit": "%"}
    ]},
    {"smiles": "C=CCc1cccc(OC)c1OCCCON1C(=N)N=C(N)NC1(C)C", "values": [
      {"measurement": "inhibition", "setting": "[1]", "value": -0.04, "unit": "%"},
      {"measurement": "inhibition", "setting": "[2]", "value": 0.37, "unit": "%"},
      {"measurement": "inhibition", "setting": "[3]", "value": 0.43, "unit": "%"}
    ]},
    {"smiles": "COc1cc2nc(Cl)nc(Nc3ccncc3)c2cc1OC", "values": [
      {"measurement": "inhibition", "setting": "[1]", "value": 0.52, "unit": "%"},
      {"measurement": "inhibition", "setting": "[2]", "value": -0.73, "unit": "%"},
      {"measurement": "inhibition", "setting": "[3]", "value": -1.27, "unit": "%"}
    ]},
    {"smiles": "Cc1ccc(-n2cc(CNCC3CCN(CCO)CC3)c(-c3ccc(F)cc3)n2)cc1", "values": [
      {"measurement": "inhibition", "setting": "[1]", "value": 85, "unit": "%"},
      {"measurement": "inhibition", "setting": "[2]", "value": 2.77, "unit": "%"},
      {"measurement": "inhibition", "setting": "[3]", "value": 28.2, "unit": "%"}
    ]},
    {"smiles": "CCCN(CCC)C(=S)N/N=C1/C(=O)Nc2ccccc21", "values": [
      {"measurement": "inhibition", "setting": "[1]", "value": 0.67, "unit": "%"},
      {"measurement": "inhibition", "setting": "[2]", "value": -0.6, "unit": "%"},
      {"measurement": "inhibition", "setting": "[3]", "value": -4.34, "unit": "%"}
    ]},
    {"smiles": "COc1ccc2nccc([C@@H](O)CN3CCC(NC(=O)/C=C/c4c[nH]c5c(C)cccc45)CC3)c2c1", "values": [
      {"measurement": "inhibition", "setting": "[1]", "value": 1.59, "unit": "%"},
      {"measurement": "inhibition", "setting": "[2]", "value": 1.23, "unit": "%"},
      {"measurement": "inhibition", "setting": "[3]", "value": -5.23, "unit": "%"}
    ]},
    {"smiles": "O=C(/C=C/c1ccc(Cl)c(Cl)c1)NCCCCCN1CCC(NC(=O)c2ccc([N+](=O)[O-])cc2)CC1", "values": [
      {"measurement": "inhibition", "setting": "[1]", "value": 12.2, "unit": "%"},
      {"measurement": "inhibition", "setting": "[2]", "value": 9.99, "unit": "%"},
      {"measurement": "inhibition", "setting": "[3]", "value": 9.31, "unit": "%"}
    ]},
    {"smiles": "COc1ccc(-n2ccnc2SCC(=O)Nc2cc(C(F)(F)F)ccc2Cl)c(OC)c1", "values": [
      {"measurement": "inhibition", "setting": "[1]", "value": 12.8, "unit": "%"},
      {"measurement": "inhibition", "setting": "[2]", "value": 11.2, "unit": "%"},
      {"measurement": "inhibition", "setting": "[3]", "value": 7.95, "unit": "%"}
    ]},
    {"smiles": "O=C(Nc1cccc(CN2CCCN(CC3CCCCC3)CC2)c1)c1cc2ccccc2s1", "values": [
      {"measurement": "inhibition", "setting": "[1]", "value": 1.81, "unit": "%"},
      {"measurement": "inhibition", "setting": "[2]", "value": 0.88, "unit": "%"},
      {"measurement": "inhibition", "setting": "[3]", "value": -8.67, "unit": "%"}
    ]},
    {"smiles": "COc1cccc(CCc2c(CCNCCCCCCNCCc3ccccc3)ccc(OC)c2OC)c1", "values": [
      {"measurement": "inhibition", "setting": "[1]", "value": 93, "unit": "%"},
      {"measurement": "inhibition", "setting": "[2]", "value": 102, "unit": "%"},
      {"measurement": "inhibition", "setting": "[3]", "value": 106, "unit": "%"}
    ]},
    {"smiles": "Cc1nc(N)nc(N)c1-c1ccc(Br)c(Br)c1", "values": [
      {"measurement": "inhibition", "setting": "[1]", "value": 4.47, "unit": "%"},
      {"measurement": "inhibition", "setting": "[2]", "value": 4.38, "unit": "%"},
      {"measurement": "inhibition", "setting": "[3]", "value": 3.4, "unit": "%"}
    ]},
    {"smiles": "Cc1ccc(CNC(=O)c2cc3c(=O)n4ccccc4nc3n(CCCN3CCOCC3)c2=N)cc1", "values": [
      {"measurement": "inhibition", "setting": "[1]", "value": 8.03, "unit": "%"},
      {"measurement": "inhibition", "setting": "[2]", "value": 6.83, "unit": "%"},
      {"measurement": "inhibition", "setting": "[3]", "value": 7.61, "unit": "%"}
    ]},
    {"smiles": "CC(C)n1nc(C(=O)N2CCN(c3ccccc3)CC2)c2ccccc2c1=O", "values": [
      {"measurement": "inhibition", "setting": "[1]", "value": 1.27, "unit": "%"},
      {"measurement": "inhibition", "setting": "[2]", "value": -0.42, "unit": "%"},
      {"measurement": "inhibition", "setting": "[3]", "value": -0.69, "unit": "%"}
    ]},
    {"smiles": "CCCc1nc2c(N3CC(NC(=O)/C=C/c4ccccc4)C3)cccc2n1C1CC1", "values": [
      {"measurement": "inhibition", "setting": "[1]", "value": 9, "unit": "%"},
      {"measurement": "inhibition", "setting": "[2]", "value": 7.28, "unit": "%"},
      {"measurement": "inhibition", "setting": "[3]", "value": 8.19, "unit": "%"}
    ]}
  ]
}
